The text below walks through data of PubChem BioAssay (NCATS).

Results filed as inconclusive are left out. Values without a mark were called inactive. Calls of active or inactive are those of the source. Calls come from the whole dose curve; as a rule, active = well fitted cell-killing curve with a large enough effect; inconclusive = small, poorly fitted or top-dose-only effect; inactive = no such curve, though single readings can be large or run the other way.
Potency is the fitted concentration of half-maximal effect.

A short description of this experiment: qHTS of pediatric cancer cell lines to identify multiple opportunities for drug repurposing: Primary screen for OHS-50 cells (AID 1347103).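 For activity change, negative = cytotoxic: plate controls were DMSO neutral control for no effect and bortezomib positive control for full effect.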 Note: nearly all actives have a fitted effect of over 40% in size. The following applies: OHS-50 osteosarcoma viability, CellTiter-Glo luminescence, 48 h; series mostly up to 57.3 µM; activity change, negative = cytotoxic: at the top concentration. In a few lines: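 Cells (500-1,000/well) rested 5 h, then received compounds for 48 h; metabolically active cells were measured by CellTiter-Glo luminescence. Final concentrations spanned up to 46 µM (MIPE, 11-point) or 0.59 nM-46 µM (NPC, 8-point) in primary screens, 11-point in follow-ups.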
For the molecule `CC(Cc1ccc2c(c1)OCO2)NO` (stereo not given), the “activity change, negative = cytotoxic” value is -23.7% [at 116 µM]. Turning to `COCC(=O)N(c1c(C)cccc1C)C(C)C(=O)OC` (stereo not given), the “activity change, negative = cytotoxic” value was -6.9%. With `CCC(OC(C)=O)C(CC(C)NC)(c1ccccc1)c1ccccc1` (stereo not given), the Potency was 28.5 µM (active). In the case of `CCN(CC)C(C)C(=O)c1ccccc1` (stereo not given), the “activity change, negative = cytotoxic” value was 18.8%. For the molecule `CC[n+]1c(-c2ccccc2)c2cc(N)ccc2c2ccc(N)cc21`, the Potency is 1.55 µM (active).

With `COc1ccc2c(C(=O)c3ccc(Cl)cc3)c(C)n(CC(=O)O)c2c1`, the “activity change, negative = cytotoxic” value was 17.2%. As to `NC(=O)OCCCc1ccccc1`, the “activity change, negative = cytotoxic” value was 16%. As for `O=C1NCN(c2ccccc2)C12CCN(CCCOc1ccc(F)cc1)CC2`, the Potency was 27.6 µM (active). With `C[C@]12Cc3nonc3C[C@@H]1CC[C@@H]1[C@@H]2CC[C@@]2(C)[C@H]1CC[C@]2(C)O`, the Potency was 15.5 µM (active). Same read-out and setting: under `C[C@H](CN1CCOCC1)C(C(=O)N1CCCC1)(c1ccccc1)c1ccccc1` stands 43.4 µM (active).
